PubChem BioAssay (NCI)
This is part of a sample that, as a whole, favours compounds with a hit. Of some 83,000 tested, about 20% had one in any assay.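 48-hour exposure, single concentration, 96-well plates; percent growth endpoint where 0 means no net growth. Active: below 10.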 The source made the active and inactive calls.

What was measured:
Experiment in all cases: NCI-60 one-dose screen, 48 h (100 = growth as untreated, 0 = no growth, -100 = all killed)
Details in all cases: 10 µM unless noted
NCI/ADR-RES ovarian = test system: NCI/ADR-RES ovarian
T-47D breast = test system: T-47D breast
BT-549 breast = test system: BT-549 breast
MDA-MB-435 melanoma = test system: MDA-MB-435 melanoma
SW-620 colon = test system: SW-620 colon
MCF7 breast = test system: MCF7 breast
HCT-116 colon = test system: HCT-116 colon
HCC-2998 colon = test system: HCC-2998 colon
KM12 colon = test system: KM12 colon

Measured: growth

CC(=O)C(c1c(O)c2ccccc2oc1=O)c1cc(=O)oc2c1ccc1ccccc12 (stereo unspecified)
inactive: NCI/ADR-RES ovarian 99.6% | T-47D breast 84.3% | BT-549 breast 87.9% | MDA-MB-435 melanoma 103% | SW-620 colon 99% | MCF7 breast 91.3% | HCT-116 colon 92.3% | HCC-2998 colon 104% | KM12 colon 109%

CCC[CH2][Sn]([CH2]CCC)([CH2]CCC)[O]c1ccc(Cl)cc1Cl
active: NCI/ADR-RES ovarian -84.6% | T-47D breast -84% | BT-549 breast -81.7% | MDA-MB-435 melanoma -60.7% | SW-620 colon -92.9% | MCF7 breast -93% | HCT-116 colon -79.9% | HCC-2998 colon -95.4% | KM12 colon -94.2%

CC12CCC3C(CCC4=CC(=O)CCC43CF)C1CCC2=O (stereo unspecified)
inactive: NCI/ADR-RES ovarian 108% | T-47D breast 39.4% | BT-549 breast 97.2% | MDA-MB-435 melanoma 100% | SW-620 colon 126% | MCF7 breast 130% | HCT-116 colon 110% | HCC-2998 colon 140% | KM12 colon 117%

COc1ccc(N(CC(=O)NCCC[Te]c2ccccc2)C(=O)CCSC2=C(C)C(=O)c3ccccc3C2=O)cc1
inactive: MDA-MB-435 melanoma 11.9%
active: NCI/ADR-RES ovarian -36.3% | T-47D breast -57.7% | BT-549 breast -18.2% | SW-620 colon 5.47% | MCF7 breast -22.3% | HCT-116 colon -65.1% | HCC-2998 colon -35.4% | KM12 colon -17.3%

COc1cccc2c1c(C(=O)C(=O)Nc1cc(C)no1)cn2Cc1ccc(F)cc1
active: NCI/ADR-RES ovarian -0.189% | MDA-MB-435 melanoma -34.4%
inactive: T-47D breast 68% | BT-549 breast 25.5% | SW-620 colon 15.5% | MCF7 breast 26.9% | HCT-116 colon 34.4% | HCC-2998 colon 58.4% | KM12 colon 16.4%

COc1ccc(C2=N[C@@H](Cc3ccccc3)C(=O)Nc3ccsc32)cc1
active: MDA-MB-435 melanoma -15.7%
inactive: NCI/ADR-RES ovarian 28.4% | T-47D breast 61.1% | BT-549 breast 51.7% | SW-620 colon 37.6% | MCF7 breast 24.1% | HCT-116 colon 27.5% | HCC-2998 colon 81.5% | KM12 colon 39.1%

CCc1ccccc1[C@@H]1C[C@]2(C)CCO[C@@H]2OO1
inactive: NCI/ADR-RES ovarian 105% | T-47D breast 101% | BT-549 breast 111% | MDA-MB-435 melanoma 109% | SW-620 colon 102% | MCF7 breast 95.7% | HCT-116 colon 96.3% | HCC-2998 colon 93.7% | KM12 colon 101%

Nc1c(F)cc(-c2nc3cc(F)ccc3[se]2)cc1F
active: T-47D breast 5.78% | MCF7 breast 2.27% | HCC-2998 colon -44.5%
inactive: NCI/ADR-RES ovarian 94.6% | BT-549 breast 78.9% | MDA-MB-435 melanoma 106% | SW-620 colon 95.2% | HCT-116 colon 37.1% | KM12 colon 42.5%

CC1=C([Te]c2ccc(O)cc2)C(=O)c2ccccc2C1=O
active: NCI/ADR-RES ovarian -2.79% | T-47D breast -67.3% | BT-549 breast -1.32% | MDA-MB-435 melanoma -76.7% | SW-620 colon 3.05% | MCF7 breast -4.83% | HCT-116 colon -63.4% | HCC-2998 colon -1.49% | KM12 colon 6.03%

Cc1ccc(C(=O)NCCCOc2ccc(N)cc2Cl)cc1S(=O)(=O)F
inactive: NCI/ADR-RES ovarian 103% | T-47D breast 81.9% | BT-549 breast 98% | MDA-MB-435 melanoma 90.9% | SW-620 colon 104% | MCF7 breast 103% | HCT-116 colon 98.9% | HCC-2998 colon 106% | KM12 colon 90.8%

COC[C@@H]1C[C@@]2(C)[C@@H](CC[C@@H]3[C@@H]2CC[C@@]2(C)[C@H]3CC[C@]2(C)O)CC1=O
inactive: NCI/ADR-RES ovarian 101% | T-47D breast 88.2% | BT-549 breast 89.1% | MDA-MB-435 melanoma 108% | SW-620 colon 110% | MCF7 breast 92.7% | HCT-116 colon 96% | HCC-2998 colon 94.9% | KM12 colon 101%

CC1=C(CCCOC(=O)CN)C2=C(C)C3(CC3)[C@@](C)(O)C(=O)C2=C1
inactive: NCI/ADR-RES ovarian 84.7% | T-47D breast 63.6% | BT-549 breast 65.8% | MDA-MB-435 melanoma 101% | SW-620 colon 91.5% | MCF7 breast 71.1% | HCT-116 colon 71.5% | HCC-2998 colon 85.1% | KM12 colon 100%

CC[C@H](C)[C@@H]([C@@H](CC(=O)N1CCC[C@H]1[C@H](OC)[C@@H](C)C(=O)N[C@H](C)[C@@H](O)c1ccccc1)OC)N(C)C(=O)[C@@H](NC(=O)[C@@H](NC)C(C)C)C(C)C
inactive: T-47D breast 87.3% | SW-620 colon 32.8% | MCF7 breast 15.3% | KM12 colon 15.3%
active: NCI/ADR-RES ovarian -2.45% | BT-549 breast 6.48% | MDA-MB-435 melanoma 2.42% | HCT-116 colon 7.3% | HCC-2998 colon 9.29%

Cc1cc(N(CCCl)CCCl)ccc1C=Nc1cccnc1
inactive: NCI/ADR-RES ovarian 71.6% | T-47D breast 45.3% | BT-549 breast 86.9% | MDA-MB-435 melanoma 101% | SW-620 colon 85.3% | MCF7 breast 36.5% | HCT-116 colon 77.6% | HCC-2998 colon 90.7% | KM12 colon 102%
